9 compounds from PubChem BioAssay (Tox21) can be followed below.

The nature of experiment [1]: Nuclear factor erythroid 2-related factor 2/antioxidant responsive element (Nrf2/ARE) small molecule agonists: luciferase reporter gene qHTS assay in human keratinocytes (AID 1919969; further: nearly all actives have a fitted effect of over 35% in size; further: potency means the concentration at half of the fitted maximal effect). (A reporter such as luciferase makes a cellular process visible.)
For experiment [2], the target named is Gonadotropin-releasing hormone receptor (Homo sapiens) (UniProt P30968). Briefly: Human gonadotropin-releasing hormone receptor (GnRHR) small molecule agonists, calcium flux assay in GnRHR-HEK293 cells (AID 1920063). Further: nearly all actives have a fitted effect of over 35% in size. A digest of the protocol: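 Calcium flux, agonist mode, human GnRHR stably integrated in HEK293; dye 1 h at 37 C before compound; Ex/Em=480/540 kinetic read, 3 min; 15 concentrations, triplicate.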
In general terms: A change in cytosolic calcium serves as a functional read-out for many receptors and channels.

The target in experiment [3] is KiSS-1 receptor (Homo sapiens) (UniProt Q969F8). Briefly: Human kisspeptin (KISS1R) small molecule agonists, calcium flux assay in KISS1R-HEK293 cells (AID 1920064; active means well fitted activation curve with a large enough effect in the repeat runs). A digest of the protocol: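 Triplicate 15-concentration series were applied to dye-loaded human KISS1R HEK293 cells, and agonist-evoked calcium fluorescence was captured for 3 min.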
Experiment [4] can be described thus: p53 small molecule agonists, cell-based qHTS assay with human liver microsomes: qHTS cell viability counter screen (AID 1963579). Further: nearly all actives have a fitted effect of over 45% in size. Further: potency means the concentration at half of the fitted maximal effect. A digest of the protocol: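 After the 460/530 nm beta-lactamase read, CellTiter-Glo was added to the same wells and luminescence measured after 30 min at room temperature, giving viability of p53RE-bla cells treated 16 h with compounds plus microsomes and NADPH.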

Experiment [5] is described as follows: p53 small molecule agonists, cell-based qHTS assay with rat liver microsomes: qHTS cell viability counter screen (AID 1963580). Further: nearly all actives have a fitted effect of over 45% in size. A digest of the protocol: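 Luminescent ATP readout (CellTiter-Glo, 30 min at room temperature) reports viability of p53RE-bla HCT-116 cells after 16 h at 37 C with test compounds under metabolic activation by rat liver microsomes and NADPH at 0.5 mg/mL final each.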
A general note: In qHTS, concentration-response curves come from the screen itself.

The nature of experiment [6]: p53 small molecule agonists, cell-based qHTS assay: qHTS cell viability counter screen (AID 1963581). Further: nearly all actives have a fitted effect of over 45% in size. A digest of the protocol: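 Multiplexed with the reporter read, a CellTiter-Glo step (30 min, room temperature) gauges ATP-based viability of HCT-116 p53RE-bla cells after 16 h compound incubation at 37 C.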
Experiment [7] addresses 5-hydroxytryptamine receptor 2A (Homo sapiens) (UniProt P28223). Briefly: 5-hydroxytryptamine receptor 2A (HTR2A) small molecule antagonists, cell-based qHTS assay (AID 1963586). Further: nearly all actives have a fitted effect of over 45% in size. A digest of the protocol:
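CHO cells stably expressing human HTR2A were plated for 18 h at 37 C, then loaded with calcium dye for 1 h. Compounds were preincubated 5 min at room temperature before DOI (4 nM solution) was added. Kinetic fluorescence was read for 3 min.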

The target is the same in experiment [8]. Briefly: 5-hydroxytryptamine receptor 2A (HTR2A) small molecule agonists, cell-based qHTS assay (AID 1963587). Further: nearly all actives have a fitted effect of over 30% in size. Further: potency means the concentration at half of the fitted maximal effect. A digest of the protocol: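 HTR2A-CHO cells, plated 18 h at 37 C/5% CO2, dye-loaded 1 h at 37 C; compounds in DMSO added by pin tool (agonist mode). Intracellular calcium flux read as kinetic fluorescence on FDSS over 2 min at 1 s intervals.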
Experiment [9] addresses Muscarinic acetylcholine receptor M1 (Homo sapiens) (UniProt P11229). Nature of the experiment: Cholinergic receptor muscarinic 1 (CHRM1) small molecule antagonists, cell-based qHTS assay (AID 1963588). Further: nearly all actives have a fitted effect of over 40% in size. Further: potency means the concentration at half of the fitted maximal effect. A digest of the protocol: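 Compounds were tested at 15 concentrations in three independent runs. Dye-loaded CHRM1-CHO cells were exposed 5 min at room temperature before stimulation by acetylcholine added at 50nM. Intracellular calcium was read kinetically on FDSS for 3 min.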

For experiment [10] the target is unchanged. Nature of the experiment: Cholinergic receptor muscarinic 1 (CHRM1) small molecule agonists, cell-based qHTS assay (AID 1963589). Further: nearly all actives have a fitted effect of over 35% in size. A digest of the protocol: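 qHTS, 15-point titration, 3 independent runs: compounds pin-transferred onto dye-loaded CHRM1-CHO cells (human M1), calcium fluorescence followed every second to detect agonism.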
Experiment [11] is described as follows: cAMP Responsive Elements (CRE) small molecule antagonists, cell-based qHTS assay (AID 1963591; active means well fitted inhibition curve with a large enough effect in the signal ratio in the repeat runs, not every such curve was filed as active; the % refers to the signal ratio; further: potency means the concentration at half of the fitted maximal effect). A digest of the protocol: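 Fluorescence intensity from cleaved LiveBLAzer B/G substrate (2 h, room temperature) quantified CRE-bla activity in HEK 293T cells exposed 3 h to compound with 0.25 uM final NKH477.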
The target of experiment [12] is Beta-2 adrenergic receptor (Homo sapiens) (UniProt P07550). Briefly: Adrenergic beta2 receptor (ADRB2) small molecule antagonists, cell-based qHTS assay (AID 1963592). Further: series mostly up to about 92 µM; nearly all actives have a fitted effect of over 50% in size. A digest of the protocol: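 Assay format: CHO-ADRB2 cells, 18-20hr seeding at 37C/5% CO2, then compound plus 1nM isoproterenol agonist mix for 0.5hr RT. Homogeneous time-resolved fluorescence cAMP detection after 1hr, expressed as 665/615 nm ratio.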

Experiment [13] has the same target. Nature of the experiment: Adrenergic beta2 receptor (ADRB2) small molecule agonists, cell-based qHTS assay (AID 1963593).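 Further: CHO cells stably overexpressing human ADRB2.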 A digest of the protocol:
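CHO cells stably over-expressing ADRB2 were plated overnight at 37C, then dosed with compounds plus a stimulation mix containing 100uM IBMX and 25uM Ro-20-1724 for 0.5hr at room temperature. cAMP was measured by HTRF competition, 1hr.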

Experiment [14] deals with D(2) dopamine receptor (Homo sapiens) (UniProt P14416). Nature of the experiment: Dopamine D2 receptor (DRD2) small molecule agonists, cell-based qHTS assay (AID 1963594). Further: nearly all actives have a fitted effect of over 35% in size. A digest of the protocol:
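HEK293 cells stably expressing DRD2 were cultured 24 h at 37 C, then given Ro20-1724 (0.1 mM final) and compounds for 10 min at room temperature. NKH477 (200nM) was then added for 30 min. cAMP was read by HTRF.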

The target is the same in experiment [15]. Briefly: Dopamine D2 receptor (DRD2) small molecule antagonists, cell-based qHTS assay (AID 1963595; active means well fitted inhibition curve with a large enough effect in the signal ratio in the repeat runs, with a control signal flat; the % refers to the signal ratio). A digest of the protocol: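 HEK293 cells stably expressing DRD2 were preincubated with 0.1 mM Ro20-1724, then with compound for 10 min at room temperature. Cells were stimulated with 200 nM NKH477 plus 12 nM quinpirole for 30 min, and cAMP was read by HTRF.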

A short description of experiment [16]: p53 small molecule agonists, cell-based qHTS assay with human liver microsomes (AID 1963577).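 Further: p53 response element beta-lactamase reporter cells with liver microsomes plus NADPH.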 A digest of the protocol:
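Steps: plate p53RE-bla cells, incubate 5 h at 37 C; add compound in DMSO; add microsomes (0.5 mg/mL final) and NADPH (0.5 mg/mL final); incubate 16 h at 37 C; add LiveBLAzer, 2 h RT; read fluorescence.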

A short description of experiment [17]: p53 small molecule agonists, cell-based qHTS assay with rat liver microsomes (AID 1963578). A digest of the protocol: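 Metabolic activation is supplied by rat liver microsomes with NADPH (each 0.5 mg/mL final). p53RE-bla cells incubate with compound 16 h at 37 C; reporter activity is measured by LiveBLAzer fluorescence.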
A short description of experiment [18]: p53 small molecule agonists, cell-based qHTS assay (AID 1963582; active means well fitted activation curve with a large enough effect in the signal ratio in the repeat runs, not every such curve was filed as active; the % refers to the signal ratio). A digest of the protocol: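 Beta-lactamase reporter cells (p53RE-bla) treated with compounds for 16 h at 37 C; FRET substrate, 2 h, room temperature; fluorescence intensity.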
Experiment [19] is described as follows: cAMP Responsive Elements (CRE) small molecule agonists, cell-based qHTS assay (AID 1963590). A digest of the protocol: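 Quantitative HTS for CRE agonists: HEK 293T CRE-bla cells, overnight plating, 3 h compound incubation at 37 C/5% CO2, then 2 h room-temperature LiveBLAzer B/G FRET substrate loading.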
Experiment [20] is described as follows: G protein-coupled receptor (GPCR) small molecule agonists, calcium flux assay: HEK293 wild type cell line counter screen (AID 1920065). A digest of the protocol:
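Non-specific calcium responders were flagged by adding DMSO-dissolved compounds to dye-loaded cells and reading 480/540 nm fluorescence each second for 3 min; ATP served as positive control.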

“And” between values parts separate entries of the source, which are not always exact repeats. Equal values may be shown once. Inconclusive results are not listed. The source made the active and inactive calls. Unless noted, the call rests on the fitted dose curve.

Muscarinic acetylcholine receptor M1 (Homo sapiens), sequence (P11229 whole entry, looked up): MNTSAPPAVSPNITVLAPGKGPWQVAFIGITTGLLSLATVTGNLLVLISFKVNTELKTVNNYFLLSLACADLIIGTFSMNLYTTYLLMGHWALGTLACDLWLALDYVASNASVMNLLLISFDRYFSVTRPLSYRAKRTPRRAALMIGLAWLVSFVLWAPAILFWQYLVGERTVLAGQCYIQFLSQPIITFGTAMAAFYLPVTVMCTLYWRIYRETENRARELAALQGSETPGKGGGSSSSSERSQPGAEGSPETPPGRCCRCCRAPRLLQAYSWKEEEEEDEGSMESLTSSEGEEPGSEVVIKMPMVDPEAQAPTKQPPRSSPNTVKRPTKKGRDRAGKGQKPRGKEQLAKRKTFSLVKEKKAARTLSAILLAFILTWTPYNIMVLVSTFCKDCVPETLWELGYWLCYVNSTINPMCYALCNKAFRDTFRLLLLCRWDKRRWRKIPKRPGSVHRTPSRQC
Beta-2 adrenergic receptor (Homo sapiens), sequence (P07550 whole entry, looked up): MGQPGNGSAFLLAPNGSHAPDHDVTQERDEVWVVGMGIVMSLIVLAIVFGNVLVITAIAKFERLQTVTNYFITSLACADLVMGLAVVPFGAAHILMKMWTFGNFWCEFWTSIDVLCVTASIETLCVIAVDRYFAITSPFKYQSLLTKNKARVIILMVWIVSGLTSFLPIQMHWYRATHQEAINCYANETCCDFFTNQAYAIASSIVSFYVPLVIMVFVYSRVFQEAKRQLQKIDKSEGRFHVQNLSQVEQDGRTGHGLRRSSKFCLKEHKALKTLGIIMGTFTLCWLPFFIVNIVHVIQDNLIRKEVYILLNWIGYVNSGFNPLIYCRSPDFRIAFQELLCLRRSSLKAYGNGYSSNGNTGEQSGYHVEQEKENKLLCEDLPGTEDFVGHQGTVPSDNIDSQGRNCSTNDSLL
D(2) dopamine receptor (Homo sapiens), sequence (P14416 whole entry, looked up): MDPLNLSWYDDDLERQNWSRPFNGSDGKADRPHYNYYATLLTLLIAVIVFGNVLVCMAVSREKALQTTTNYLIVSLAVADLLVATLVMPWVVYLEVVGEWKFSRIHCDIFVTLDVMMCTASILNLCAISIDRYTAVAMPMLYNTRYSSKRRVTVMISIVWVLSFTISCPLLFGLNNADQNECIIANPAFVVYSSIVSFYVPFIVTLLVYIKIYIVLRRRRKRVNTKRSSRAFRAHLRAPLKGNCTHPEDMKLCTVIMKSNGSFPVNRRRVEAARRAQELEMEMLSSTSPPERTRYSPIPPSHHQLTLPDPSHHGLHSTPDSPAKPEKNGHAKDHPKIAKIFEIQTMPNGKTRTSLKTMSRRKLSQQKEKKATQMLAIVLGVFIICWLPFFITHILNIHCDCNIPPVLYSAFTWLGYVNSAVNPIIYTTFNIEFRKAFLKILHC
5-hydroxytryptamine receptor 2A (Homo sapiens), sequence (P28223 whole entry, looked up): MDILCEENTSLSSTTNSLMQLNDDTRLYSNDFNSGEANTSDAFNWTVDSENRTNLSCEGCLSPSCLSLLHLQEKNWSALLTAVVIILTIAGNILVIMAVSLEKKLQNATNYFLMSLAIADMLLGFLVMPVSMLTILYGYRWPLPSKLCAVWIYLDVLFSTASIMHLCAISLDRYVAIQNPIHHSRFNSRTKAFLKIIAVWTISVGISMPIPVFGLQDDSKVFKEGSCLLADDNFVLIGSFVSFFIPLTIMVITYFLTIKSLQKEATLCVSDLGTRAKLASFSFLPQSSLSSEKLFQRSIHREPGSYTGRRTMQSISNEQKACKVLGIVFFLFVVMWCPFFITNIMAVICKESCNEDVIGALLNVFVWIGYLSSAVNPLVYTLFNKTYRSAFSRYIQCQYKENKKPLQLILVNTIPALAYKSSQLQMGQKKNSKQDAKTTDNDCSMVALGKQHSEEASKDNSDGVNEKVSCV
Gonadotropin-releasing hormone receptor (Homo sapiens), sequence (P30968 whole entry, looked up): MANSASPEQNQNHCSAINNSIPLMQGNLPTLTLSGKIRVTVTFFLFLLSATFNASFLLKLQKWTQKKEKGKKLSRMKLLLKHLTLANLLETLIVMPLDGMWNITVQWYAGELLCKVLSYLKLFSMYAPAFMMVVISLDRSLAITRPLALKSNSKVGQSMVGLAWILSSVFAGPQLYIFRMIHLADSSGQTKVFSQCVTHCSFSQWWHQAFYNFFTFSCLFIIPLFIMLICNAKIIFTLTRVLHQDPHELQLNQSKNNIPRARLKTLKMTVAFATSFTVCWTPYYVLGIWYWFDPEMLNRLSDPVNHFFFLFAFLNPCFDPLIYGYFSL
KiSS-1 receptor (Homo sapiens), sequence (Q969F8 whole entry, looked up): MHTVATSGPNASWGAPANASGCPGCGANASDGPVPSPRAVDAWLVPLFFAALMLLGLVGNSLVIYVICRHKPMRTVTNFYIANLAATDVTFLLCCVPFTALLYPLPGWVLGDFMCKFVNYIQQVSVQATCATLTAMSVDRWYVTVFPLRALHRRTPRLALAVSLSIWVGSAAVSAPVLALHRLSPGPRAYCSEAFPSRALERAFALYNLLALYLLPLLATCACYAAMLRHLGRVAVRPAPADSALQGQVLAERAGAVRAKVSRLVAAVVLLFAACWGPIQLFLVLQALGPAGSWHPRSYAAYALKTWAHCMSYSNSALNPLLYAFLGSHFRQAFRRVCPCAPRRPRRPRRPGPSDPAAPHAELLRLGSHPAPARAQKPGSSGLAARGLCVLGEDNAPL

In the case of `Brc1cc(-c2ccc(Br)c(Br)c2Br)cc(Br)c1Br`, the Potency entry in experiment [1], in [2], in experiment [3], in [4], in [5] and in experiment [6] was “inactive” each time. Also, the Potency entry in [7], in experiment [8], in experiment [9], in [10], in experiment [11] and in experiment [12] was “inactive” each time. Further, the Potency entry in experiment [13], in experiment [14] and in [15] was “inactive” in each case.

As for `CCC(=O)OCCc1ccccc1`, the Potency entry in experiment [1], in [2], in experiment [3], in experiment [16], in experiment [17] and in experiment [5] was “inactive” in each case. In addition, the Potency entry in experiment [6], in experiment [18], in [7], in [8], in [9] and in experiment [10] was “inactive” each time. For the same compound, the Potency entry in [19], in experiment [12] and in [15] was “inactive” throughout.

In the case of `COC(=O)NCCC[Si](OC)(OC)OC`, the results for the Potency in experiment [1] and in experiment [4] were 54.5 µM (active) and 20.4 µM (active), respectively. Also, the Potency entry in experiment [2], in [3], in experiment [16], in experiment [17], in [5] and in experiment [6] was “inactive” throughout. In addition, the Potency result in [18], in experiment [7], in [8], in experiment [10], in experiment [19] and in experiment [11] was “inactive” each time. Also, the Potency entry in [12], in experiment [14] and in [15] was “inactive” each time.

Regarding `O=C(Nc1ncc([N+](=O)[O-])s1)c1cccs1`, in experiment [1], the Potency is 1.06 µM (active). The Potency entry in [2], in experiment [3], in experiment [16], in experiment [17], in experiment [4] and in experiment [6] was “inactive” each time. Also, the Potency entry in [18], in experiment [8], in experiment [9], in experiment [10], in experiment [11] and in experiment [14] was “inactive” in each case. In [15], the Potency result was “inactive”.

With `O=[N+]([O-])c1cc(N(CCO)CCO)ccc1NCCO`, the Potency entry in [1], in [2], in experiment [20], in [16], in experiment [17] and in experiment [4] was “inactive” throughout. The Potency result in experiment [5], in experiment [6], in experiment [7], in experiment [8], in experiment [9] and in experiment [10] was “inactive” in each case. In addition, the Potency result in experiment [11] was “inactive”.

As to `CN1CCCC(CC2c3ccccc3Sc3ccccc32)C1` (stereo unspecified), the Potency entry in experiment [1], in experiment [3], in [20], in [16], in experiment [17] and in experiment [4] was “inactive” in each case. Besides, the Potency result in experiment [5], in [8] and in experiment [10] was “inactive” each time. The Potency in [9] was 0.0015 µM (active).

For the compound `CCC1=C[C@@H]2CN(C1)Cc1c([nH]c3ccccc13)[C@@](C(=O)OC)(c1cc3c(cc1OC)N(C)[C@H]1[C@@](O)(C(=O)OC)[C@H](OC(C)=O)[C@]4(CC)C=CCN5CC[C@]31[C@@H]54)C2`, in experiment [1], the Potency is 0.376 µM (active). Also, the Potency entry in experiment [2], in [20], in [12], in [14] and in experiment [15] was “inactive” in each case.

For the compound `CCCCCCOc1ccccc1C(N)=O`, the Potency entry in experiment [1], in experiment [3], in experiment [20], in experiment [16], in experiment [17] and in experiment [4] was “inactive” in each case. Moreover, the Potency entry in experiment [5], in experiment [6], in experiment [7], in experiment [9], in [10] and in experiment [19] was “inactive” throughout. Also, the Potency entry in experiment [11], in experiment [12], in experiment [14] and in experiment [15] was “inactive” in each case.

For `CCCCCCCOC(=O)c1ccc(O)cc1`, the Potency entry in experiment [1], in experiment [3], in [20], in experiment [16], in [17] and in experiment [18] was “inactive” each time. Also, the Potency result in experiment [7], in experiment [9], in experiment [10], in experiment [12], in experiment [14] and in experiment [15] was “inactive” each time. Further, the Potency in [4] was 36.4 µM (active); in experiment [8] it was 38.9 µM (active); in experiment [11], 38.6 µM (active) and 45.2 µM (active).
